Results filed as inconclusive are left out. The source made the active and inactive calls. Unless noted, calls follow the shape of the dose curve; as a rule, active = well fitted curve in the direction sought with a large enough effect in the repeat runs; inconclusive = weak or mixed curves; inactive = no such curve, though single readings can be large; an effect the other way counts as inactive or inconclusive.
Columns and labels:
[1] = qHTS assay for small molecule agonists of the p53 signaling pathway (AID 651631; calls by dose curve; also: nearly all actives have a fitted effect of over 15% in size; also: potency is read from the fitted curve at half-maximal effect)
Summary of the method: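 HCT-116 p53RE-bla reporter line, 16 h compound treatment at 37 °C, then fluorescence after 2 h with B/G FRET substrate.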

[2] = qHTS assay for small molecules that induce genotoxicity in human embryonic kidney cells expressing luciferase-tagged ATAD5 (AID 651632); also: nearly all actives have a fitted effect of over 15% in size
Summary of the method: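 HEK293T cells carrying a luciferase reporter tagged to ATAD5 were exposed to compound or DMSO vehicle for 16 hr at 37C, 5% CO2. Amplite was added, and after 30 min at room temperature luciferase activity was read as a marker of ATAD5 induction.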

[3] = qHTS assay for small molecule agonists of the p53 signaling pathway - cell viability (AID 651633; calls by dose curve;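 also: p53RE-bla HCT reporter cells with a stable beta-lactamase p53 reporter; series mostly up to about 83 µM; nearly all actives have a fitted effect of over 30% in size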)
Summary of the method: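 Viability counter-read: CellTiter-Glo luminescence (30 min, room temperature) in the same p53RE-bla plates. These plates had been exposed to compounds for 16 h at 37 C.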

[4] = qHTS assay for small molecules that induce genotoxicity in human embryonic kidney cells expressing luciferase-tagged ATAD5 - cell viability (AID 651634; calls by dose curve; also: nearly all actives have a fitted effect of over 25% in size)
Summary of the method: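 HEK293T cells expressing luciferase-tagged ATAD5 were exposed to compound or DMSO for 15.5 hr at 37C, 5% CO2. Viability was then read as live-cell protease activity by CellTiter-Fluor fluorescence after 30 min at 37C.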

[5] = qHTS assay for small molecule disruptors of the mitochondrial membrane potential - cell viability (AID 720634; calls by dose curve;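 also: human HepG2 liver cancer cells; series mostly up to about 83 µM; nearly all actives have a fitted effect of over 20% in size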)
Summary of the method: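 HepG2 cells seeded overnight at 37 C, then exposed to compound or DMSO for 1 hr at 37 C, 5% CO2. m-MPI dye added, then CellTiter-Glo for 30 min at room temperature; viability read as ATP luminescence.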

[6] = qHTS assay for small molecule disruptors of the mitochondrial membrane potential (AID 720635); also: potency is read from the fitted curve at half-maximal effect
Summary of the method: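 Mitochondrial membrane potential tracked with Mito-MPS dye, red aggregates (ex 540/em 590 nm) against green monomers (ex 490/em 535 nm). Compound treatment 1 hr at 37C, dye 30 min in HepG2.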

[7] = qHTS assay to test for compound auto fluorescence at 590 nm (red) in HepG2 cells (AID 720674)
Summary of the method: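 We screened compounds on adherent HepG2 cells, incubating them for an hour at 37 C in 5% CO2 before reading emission at 590 nm under 540 nm excitation; values reflect equivalence to Rose Bengal sodium fluorescence.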

[8] = qHTS assay to test for compound auto fluorescence at 535 nm (green) in HepG2 cells (AID 720675)
[9] = qHTS assay to test for compound auto fluorescence at 460 nm (blue) in HEK293 cells (AID 720678)
Summary of the method: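 Intrinsic compound fluorescence is recorded in live HEK293 cultures after overnight incubation at 37C, 5% CO2, using excitation 405 nm and emission 460 nm. Values are referenced to triamterene.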

[10] = qHTS assay to test for compound auto fluorescence at 590 nm (red) in HEK293 cells (AID 720679)
Summary of the method: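 Red autofluorescence, HEK293 cells: 2,000 cells/well; attach 4-5 hr 37C; add 23 nL cpd or DMSO; incubate o/n 37C 5% CO2; read Ex540/Em590; Rose Bengal sodium reference.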

[11] = qHTS assay to test for compound auto fluorescence at 535 nm (green) in HEK293 cells (AID 720680)
[12] = qHTS assay to test for compound auto fluorescence at 460 nm (blue) in HEK293 cell free culture (AID 720681)
Summary of the method: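 Blue fluorescence (Ex 405/Em 460 nm, triamterene-equivalent) was read immediately after pin transfer of compound or DMSO into medium (DMEM, 10% FBS) without cells.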

[13] = qHTS assay to test for compound auto fluorescence at 535 nm (green) in HEK293 cell free culture (AID 720682)
Summary of the method: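 Steps: dispense DMEM/10% FBS into empty wells; pin in compound or DMSO; measure fluorescence at 485/535 nm. Values are fluorescein equivalents.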

[14] = qHTS assay to test for compound auto fluorescence at 590 nm (red) in HEK293 cell free culture (AID 720683)
Summary of the method: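 Red-channel autofluorescence of compounds in culture medium (DMEM, 10% FBS), no cells, measured at 540/590 nm. Rose Bengal sodium is the reference fluorophore for equivalence.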

[15] = qHTS assay to test for compound auto fluorescence at 460 nm (blue) in HepG2 cell free culture (AID 720685)
Summary of the method: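 Compound (23 nL) or DMSO pinned into cell-free MEM with 10% FBS; blue fluorescence read at 405/460 nm excitation/emission, expressed as auto-fluorescence equivalency to triamterene.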

[16] = qHTS assay to test for compound auto fluorescence at 535 nm (green) in HepG2 cell free culture (AID 720686)
[17] = qHTS assay to test for compound auto fluorescence at 460 nm (blue) in HepG2 cells (AID 720687)
Summary of the method: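 Blue-channel autofluorescence (Ex/Em 405/460 nm, triamterene-equivalent) was measured after 1 hr compound exposure at 37 C, 5% CO2. Cells were HepG2, plated overnight at 37 C in MEM plus 10% FBS.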

[18] = target: Glucocorticoid receptor (Homo sapiens) (UniProt P04150); experiment: qHTS assay to identify small molecule agonists of the glucocorticoid receptor (GR) signaling pathway (AID 720691; active = well fitted activation curve with a large enough effect in the signal ratio in the repeat runs, not every such curve was filed as active; the % refers to the signal ratio)
Summary of the method: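 GR-bla HeLa cells (beta-lactamase reporter under glucocorticoid response element) were plated 4 h at 37 C/5% CO2, given compounds in DMSO, and incubated 18 h at 37 C. LiveBLAzer B/G FRET substrate was added for 2 h at room temperature, then fluorescence intensity read.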

[19] = target: Glucocorticoid receptor (Homo sapiens) (UniProt P04150); experiment: qHTS assay to identify small molecule antagonists of the glucocorticoid receptor (GR) signaling pathway (AID 720692; active = well fitted inhibition curve with a large enough effect in the signal ratio in the repeat runs, not every such curve was filed as active; the % refers to the signal ratio)
Summary of the method: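 GR-bla HeLa cells (beta-lactamase reporter under glucocorticoid response element) were pre-plated 4 h at 37 C, treated with compounds plus 5 nM dexamethasone (final) for 18 h, then read by LiveBLAzer B/G FRET fluorescence after 2 h.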

[20] = qHTS assay to test for compound auto fluorescence at 590 nm (red) in HepG2 cell free culture (AID 720684)
Summary of the method: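 Plate contents were MEM with 10% FBS plus test compound or DMSO, no cells. Fluorescence was recorded with 540 nm excitation and 590 nm emission.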

Measured: Potency

Sequence of Glucocorticoid receptor (Homo sapiens) (P04150 whole entry, looked up): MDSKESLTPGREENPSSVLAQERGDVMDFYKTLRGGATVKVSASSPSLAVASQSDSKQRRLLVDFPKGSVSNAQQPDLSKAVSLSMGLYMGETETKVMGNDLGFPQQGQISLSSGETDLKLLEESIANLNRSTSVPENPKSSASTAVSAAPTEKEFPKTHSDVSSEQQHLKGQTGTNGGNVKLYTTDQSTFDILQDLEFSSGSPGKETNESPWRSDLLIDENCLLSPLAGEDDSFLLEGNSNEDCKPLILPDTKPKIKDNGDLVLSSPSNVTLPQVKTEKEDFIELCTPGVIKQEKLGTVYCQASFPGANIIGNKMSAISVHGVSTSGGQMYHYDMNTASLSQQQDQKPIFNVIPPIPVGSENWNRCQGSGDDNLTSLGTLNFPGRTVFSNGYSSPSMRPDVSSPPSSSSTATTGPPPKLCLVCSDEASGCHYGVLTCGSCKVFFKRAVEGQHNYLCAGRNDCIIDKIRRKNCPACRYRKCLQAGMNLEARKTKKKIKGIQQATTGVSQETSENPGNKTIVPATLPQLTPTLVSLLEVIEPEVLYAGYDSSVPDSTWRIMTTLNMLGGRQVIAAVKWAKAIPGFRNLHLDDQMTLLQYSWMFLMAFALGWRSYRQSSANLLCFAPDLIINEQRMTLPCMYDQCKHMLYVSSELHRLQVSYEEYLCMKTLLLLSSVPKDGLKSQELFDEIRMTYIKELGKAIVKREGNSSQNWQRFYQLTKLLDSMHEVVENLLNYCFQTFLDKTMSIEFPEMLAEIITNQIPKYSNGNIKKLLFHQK

CC(=O)[C@H]1CC[C@H]2[C@@H]3CC[C@H]4C[C@H](O)CC[C@]4(C)[C@H]3C(=O)C[C@]12C
not listed: [18] | [19] | [20]
inactive: all other assays above

COc1cc(OC)nc(Sc2cccc(Cl)c2C(=O)O)n1
not listed: [7] | [20]
inactive: all other assays above

COCC(=O)N(c1c(C)cccc1C)N1CCOC1=O
not listed: [7] | [12] | [13] | [18] | [19]
inactive: all other assays above

CC(CC(C#N)(c1ccccc1)c1ccccc1)N(C)C (stereo not drawn)
not listed: [6] | [7] | [15]
inactive: all other assays above

C#C[C@]1(O)C=C[C@H]2[C@@H]3CCC4=CC(=O)CC[C@@H]4[C@H]3CC[C@@]21CC
not listed: [6] | [13] | [14] | [19] | [20]
inactive: all other assays above

O=c1oc2ccccc2c(O)c1C1CCCc2ccccc21 (stereo not drawn)
active: [6] 13.7 µM
not listed: [5]
inactive: all other assays above

ClC(Cl)C(Cl)Cl
not listed: [6] | [15] | [20]
inactive: all other assays above

COc1cc(OC)nc(Oc2cccc(Oc3nc(OC)cc(OC)n3)c2C(=O)O)n1
not listed: [6] | [11] | [14] | [18] | [19]
inactive: all other assays above

O=C(NCO)NCO
not listed: [4]
inactive: all other assays above

CC(COc1ccc(Oc2ccccc2)cc1)Oc1ccccn1 (stereo not drawn)
not listed: [5] | [6] | [15] | [17] | [18] | [19]
inactive: all other assays above

CCOC(=O)NC(=S)Nc1ccccc1NC(=S)NC(=O)OCC
active: [1] 61.1 µM
not listed: [6] | [11] | [12] | [13] | [19]
inactive: all other assays above

CCCCOC(=O)[C@@H](C)Oc1ccc(Oc2ccc(C#N)cc2F)cc1
not listed: [5] | [6] | [11] | [19]
inactive: all other assays above

CCOP(=S)(OCC)Oc1cc(-c2ccccc2)on1
not listed: [5] | [6] | [11] | [12] | [15]
inactive: all other assays above

O=C1c2ccccc2C(=O)c2ccccc21
not listed: [6] | [11] | [12] | [14] | [18] | [19]
inactive: all other assays above

CCOC(=O)CP(=O)(OCC)OCC
not listed: [6] | [11] | [14] | [18] | [19]
inactive: all other assays above

Clc1cccc(N2CCNCC2)c1
not listed: [6] | [12] | [20]
inactive: all other assays above

CCCCP(CCCC)CCCC
not listed: [6] | [12] | [15] | [18] | [19]
inactive: all other assays above

— PubChem BioAssay (Tox21)
